Screening results (PubChem BioAssay)
Many of the other results were omitted from the sample, so hits are more common in it than they were.
Pf Dd2 growth – Plasmodium falciparum Dd2 growth inhibition. P. falciparum Dd2 growth, SYBR Green, 72 h. 4.3% of 120,000 active. Potency, µM (doses to about 28.9 µM), hits mostly inhibitors; active = well fitted inhibition curve with a large enough effect; note: nearly all actives have a fitted effect of over 65% in size
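Infected erythrocytes (Dd2, 0.3% parasitemia, 2.5% hematocrit final) are added to compound in RPMI-1640/Albumax II medium, grown 72 h at 37C in low oxygen, then lysed with saponin/Triton-X containing SYBR Green and read by fluorescence.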
Of the large screens only hits and unclear results are named; the others gave an inactive call.

Oc1ccccc1Nc1nc(-c2ccccc2)c2cc(Cl)ccc2n1	Pf Dd2 growth 5µM
CC1(C)[C@H](Cc2cc(CN3CCN(c4ccccc4)CC3)on2)C[C@@H]1NC(=O)NCc1ccccc1	none
Cc1ccc(CN2CCC(CNc3nccc(-c4ccccn4)n3)CC2)o1	none
COCCNc1ccc2nnc(-c3cc(C#N)ccn3)n2n1	none
COc1ccc(-c2ccccc2NC(=O)C2CCCN(Cc3ccccc3O)C2)cc1 (stereo not drawn)	Pf Dd2 growth 2.8µM
C=CCn1cc2c3c(cccc31)[C@H](CC(C)C)N[C@H](C(=O)NCc1ccccc1)C2	Pf Dd2 growth 7.1µM
Cc1ccc(NC(=O)O[C@@H]2CC[C@]3(C)[C@H](CC[C@H]4OC(=O)C[C@H]43)[C@]2(C)CO)cc1	none
CCOc1ccc(C(=O)N2CCC[C@H]2c2nc(-c3ccccc3)no2)cc1	none
CCN(CC)C(=O)[C@@H]1CCC[C@@H](NCc2cnn(C)c2)CN(C)C(=O)C1	none
CCOc1ccccc1CN1CCCN(Cc2ccncc2)C(c2ccccc2)CC(=O)NCC1 (stereo not drawn)	Pf Dd2 growth 1.3µM
CCC(CC)CC(=O)N1CCCC(Nc2ccc3c(c2)OCCO3)C1 (stereo not drawn)	none
Cc1cc2oc(=O)c(CC(=O)O)c(C)c2c2occ(-c3ccccc3)c12	none
COc1ccc(CNC(=O)C[C@@H]2CCNC[C@@H]2Cc2cc(-c3ccc(OC)cc3)on2)cc1	none
COc1ccc(NC(=O)N[C@@H]2C=C[C@@H](c3c(C)nn(-c4ccccn4)c3C)C2)cc1	none
Cc1c(C(=O)OCc2ccccc2)[nH]c2c1C(=O)CC(c1ccc(Cl)cc1)C2 (stereo not drawn)	none
COc1cc(CNC(=O)c2nc(C(O)c3ccccn3)oc2C)cc(OC)c1 (stereo not drawn)	none
O=C([C@@H]1C[C@H](Oc2ccccc2)CN1C(=O)CC1CCCC1)N1CCCC1	none
Cc1ccccc1Nc1nn2c(=O)c3ccc(C(=O)NCC(C)c4ccccc4)cc3nc2s1 (stereo not drawn)	Pf Dd2 growth 13µM
CCNC(=O)[C@@H]1C[C@H](NC(=O)c2ccn(CC)n2)CN1C1CCOCC1	none
CC(C)NC(=O)c1ccc2c(c1)N(Cc1cccc(Cl)c1)C(=O)c1ccccc1S2=O (stereo not drawn)	none
COc1ccc(Cl)cc1C(=O)NC1CCN(C(=O)c2cc3c(=O)[nH]c(C)cn3n2)CC1	Pf Dd2 growth 5µM
O=C(OCc1ccccc1)N1CCOCC12CCN(Cc1ccncc1)CC2	none
COc1ccc(-c2cn(C)c(=O)n3cc(CN4CC[S+](=O)([O-])CC4)nc23)cc1OC	none
Cn1ncc(N2CCCC(C(=O)N3CCN(C(=O)c4ccco4)CC3)C2)cc1=O (stereo not drawn)	none
CC(C)CC(=O)N1CCCC(Cc2nc(C3CCOCC3)no2)C1 (stereo not drawn)	none
CN1CCN(c2nc3c(c(=O)[nH]2)CCN(Cc2ccc(F)cc2Cl)CC3)CC1	none
O=C(NCc1cccs1)C1CN(c2cccc(Cl)c2)C(=O)N1 (stereo not drawn)	none
Cc1cccc(Cn2c(SCc3ccc(C(=O)NC4CCCCC4)cc3)nc3ccncc32)c1	none
c1cc(-c2n[nH]c(C3CCCCN3)n2)ccn1 (stereo not drawn)	none
c1cncc(CN2CC[C@H](c3nnc(Cc4c[nH]c5ccccc45)o3)C2)c1	Pf Dd2 growth 11µM
COCCCN(CCC(=O)NCCC(C)C)C(=O)c1ccoc1	none
CN(C)c1ccc(CN2CCn3c(nnc3-c3ccc(Cl)cc3)C2)cc1	none
CCOC(=O)C1(Cc2ccccc2C(F)(F)F)CCN(Cc2ccccn2)CC1	Pf Dd2 growth 6.31µM
O=C(Cn1ccn2nc(-c3ccccc3)c(CO)c2c1=O)Nc1ccc(Cl)cc1F	none
Cc1ccsc1CN(Cc1ccco1)C(=O)c1ccc(Cl)cc1	none
COc1ccc(CC(=O)NC2CCN(c3cc(-c4ccc(F)cc4)[nH]n3)C2)cc1 (stereo not drawn)	none
CC(C)(C)OC(=O)N1CCC(c2c(C(=O)Nc3ccc4c(c3)OCCO4)cnn2-c2ccccc2)CC1	Pf Dd2 growth 7.9µM
COc1ccc(-c2cn3c(n2)sc2cc(C(=O)Nc4cccc(SC)c4)ccc23)cc1	none
CCN(CC1CCN(C2CCN(C)CC2)CC1)C(=O)c1ccc(-c2ccccc2)cc1	Pf Dd2 growth 13µM
O=c1[nH]c(C2CCCN(Cc3ccsc3)C2)nn1-c1ccccc1 (stereo not drawn)	none
COCCN1C(=O)c2ccccc2C(C(=O)Nc2nc(C(=O)OC)c(C(C)C)s2)C12CCCC2 (stereo not drawn)	Pf Dd2 growth 11µM
O=C(c1cnccn1)N1CCN(c2cc(-c3ccccc3)[nH]n2)CC1	none
Cc1cccc(S(=O)(=O)c2cn(Cc3ccccc3)c3cc(N4CCCC(C)C4)c(F)cc3c2=O)c1 (stereo not drawn)	none
COc1ccc2[nH]c(C(=O)NCC(=O)N3CCCCCCNC(=O)CC3c3ccccc3)cc2c1 (stereo not drawn)	Pf Dd2 growth 5µM
Cc1ccc(CNC(=O)N2CCC(c3nc(CCOCC4CCOCC4)no3)C2)cc1 (stereo not drawn)	none
Fc1ccc(N2CCN(Cc3nnc(-c4ccccc4Cl)o3)CC2)cc1	none
COCCN1CCCC2(CCN(C(=O)CCn3ccc(C)n3)C2)C1=O (stereo not drawn)	none
CCn1ncc(N2CCCC(CC(=O)NCc3cc(F)cc(F)c3)C2)cc1=O (stereo not drawn)	none
Cc1csc(C(C)N(C)C(=O)c2cc(Cn3nc(C)cc3C)[nH]n2)n1 (stereo not drawn)	none
CCN(C(=O)CN1C(=O)C(c2ccccc2)=NC12CCCCC2)c1cccc(C)c1	none
COc1cccc(-c2ccccc2NC(=O)C2CCN(Cc3ccccc3F)CC2)c1	none
CCCS(=O)(=O)NCCc1ncc(C)n1Cc1ccccc1	none
Cc1nc(NCC2CC2)ncc1C(=O)O	none
COc1ccc(C)cc1Nc1nc(-c2cccc(Cl)c2)c2c(n1)-c1ccccc1OC2	none
COc1ccc(CN2CCC[C@H]2c2nc(-c3ccc(-n4ccnc4)nc3)no2)c(OC)c1OC	Pf Dd2 growth 10µM
Cc1ccc(S(=O)(=O)Cc2noc([C@@H]3C[C@@H](O)CN3Cc3cccc(C#N)c3)n2)cc1	none
CO[C@H]1C[C@@H](O)C12CCN(C(=O)c1ccc(OC(F)F)cc1)CC2	none
COc1cccc(CNC(=O)C2CCN(c3cn[nH]c(=O)c3)C2)c1OC (stereo not drawn)	none
CCOc1ccc(NC(=O)c2cc3nc(-c4ccc(OC)cc4)cc(C(F)(F)F)n3n2)cc1	none
Cc1cnc(-c2ccccc2)n1CCNC(=O)c1cn(C)cn1	none
CCC(=O)N(C1CCOCC1)C1CCN(S(=O)(=O)c2ccc(Cl)cc2C)CC1	none
COc1ccc(CN2CCC(N3CCCCCC3=O)CC2)cc1	none
COC(=O)c1ccc(OCC2c3cc(OC)c(OC)cc3CCN2C(=O)c2ccc(OC)cc2)cc1 (stereo not drawn)	Pf Dd2 growth 7.08µM
Cc1cccc(OCC(=O)N2CC(c3nnc(C(C)C)o3)C3(CCOCC3)C2)c1 (stereo not drawn)	none
O=C(COc1ccc(F)cc1)N1CCC2(CC1)NC(=O)N(c1ccc(F)cc1)N2	none
Cc1ccc(C2C=C(c3ccccc3)Nc3nc(NS(=O)(=O)c4ccccc4)nn32)cc1 (stereo not drawn)	none
Cc1ccc(Cl)cc1Nc1nn2c(=O)c3ccc(C(=O)NCc4cccs4)cc3nc2s1	none
COc1ccc(-c2noc([C@@H]3CCCN3C(=O)c3ccc(C(C)(C)C)cc3)n2)cc1	none
COc1ccc(C(=O)NCC2CCCCC(=O)N2)cc1 (stereo not drawn)	none
CCc1cccc(C)c1NC(=O)C1CCN(S(=O)(=O)c2cc(Br)cc3c2N(C(C)=O)CC3)CC1	none
